# MITF TRPM1 inh: inhibitors of MITF-dependent TRPM1 promoter reporter, primary screen, cell-based, SK-MEL-5, single point, luciferase | SK-MEL-5 TRPM1 promoter luciferase, 24 h | inhibition, % at 12.5 µM | AID 488899, 2010 | hit rate 0.83% among 330,000;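 active means mean inhibition across replicates of 60% or more, whatever share of single replicates reaches that level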
# KKLEB tox: cytotoxicity in KKLEB CF airway cells, primary screen, cytotoxicity control for CF NF-kB inhibitor project, cell-based, uHTS, fluorescence assay plates; AID 602141, 2011; hit rate 0.36% among 360,000; activity change (cytotoxicity), % at 5 µM; KKLEB CF airway cells viability, ATPlite luminescence, overnight; hits give low values; cells stimulated with P. aeruginosa culture filtrate;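 active means corrected activity change at or below -50% at 5 µM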
# CF NFkB inh: inhibitors of PAF-induced NF-kB signaling, primary screen, cell-based, GFP fluorescence, uHTS; KKLEB NF-kB-GFP reporter, GFP fluorescence overnight; inhibition, % at 5 µM; hit rate 0.86% among 360,000;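 active means at least 50% inhibition at 5 µM, scaled per plate between neutral and stimulator controls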;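 further: PAF is a Pseudomonas aeruginosa culture filtrate used as stimulus; plate controls were PAF-stimulated DMSO wells for no effect and unstimulated DMSO wells for full effect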
# Peg3 prom inh: Peg3 promoter-driven luciferase inhibitors, primary screen, cell-based, HeLa, luciferase luminescence. hit rate 1.7% among 360,000. HeLa PEG-Prom luciferase reporter, overnight. inhibition, % at 20 µM;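 active means inhibition of at least 50% at 20 µM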
# HIF-2a block: HIF-2a reporter inhibitors, primary screen, luminescence, 786-0 RCC cells; 786-0 RCC cells HIF-2a reporter, luciferase luminescence, overnight; inhibition, % at 18.8 µM; hit rate 0.72% among 360,000; AID 624352, 2012;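 active means inhibition of the luminescence signal of 40% or more relative to plate controls, in a single-dose primary screen at 18.75 µM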
# Shn3 3UTR inh: reduction of Shn3 3'UTR firefly luciferase signal, primary screen, Schnurri-3 inhibitor project, cell-based, Clone20 osteoblasts, set 2; Clone20 osteoblast Shn3 3'UTR firefly luciferase, 24 h; inhibition, % at 12.5 µM; hit rate 0.52% among 360,000;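 active means mean inhibition of at least 75% with every replicate also reaching 75%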;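 further: 0% = median of neutral control wells and 100% = pilot-screen positive control compound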
# CF NFkB inh conf: inhibitors of PAF-induced NF-kB signaling, retest, confirmation, cell-based, GFP fluorescence, single concentration | shares compounds with CF NFkB inh | KKLEB CF airway cells, overnight | inhibition, % at 5 µM | hit rate 64% among 1,300; in the data active means inhibition above about 40%;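 further: stimulus PAF is a Pseudomonas aeruginosa filtrate and not platelet activating factor; plate controls were DMSO wells with stimulus for no effect and unstimulated DMSO wells for full effect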
# * marks the source's active call; other numbers are inactive results; i = inactive; · = not tested or not shown; ! = a repeat was not active. This is a sample that favours compounds with a hit; in the whole collection about 2.7% have one here.
SMILES,MITF TRPM1 inh,KKLEB tox,CF NFkB inh,Peg3 prom inh,HIF-2a block,Shn3 3UTR inh,CF NFkB inh conf
Cc1ccc(S(=O)(=O)Oc2ccccc2/C=N/NC(=O)c2nn(C)cc2[N+](=O)[O-])cc1,-3.2,-6.9,4.9,-4.4,-3.0,-8.2,·
C[C@@H]1CCCCO[C@H](CN(C)S(=O)(=O)c2cccs2)[C@@H](C)CN([C@H](C)CO)C(=O)c2cc(NC(=O)C3CCCCC3)ccc2O1,·,2.6,6.2,-12.1,-0.8,-16.9,·
COc1ccccc1N(CC(=O)NC(C)(C)C)C(=O)CCC(=O)Nc1nccs1,-10.3,-4.2,7.8,1.3,9.1,22.2,·
CC1CN(C(=O)C(C)OC(=O)c2ccc3ncsc3c2)CC(C)O1 (centres undefined),5.2,11.4,-2.6,-1.0,7.2,-12.6,·
O=C(/C=C/c1ccccc1[N+](=O)[O-])N1CCOCC1,4.9,-43.8,69.7*,10.8,18.8,-41.3,-1.9
Cc1cc([N+](=O)[O-])ccc1NC(=O)CN1CCN(Cc2ccccc2)CC1,9.6,12.2,-8.5,7.4,13.2,9.0,·
NC(=O)c1cc2ccc(O)cc2oc1=Nc1ccccc1,-39.1,-27.8,82.2*,-119.2,-109.7,-29.1,83.2*
NC(=O)c1nsc(C(=O)N(c2ccccc2)C(C(=O)NCc2ccc(F)cc2)c2ccc(O)cc2)c1N (centres undefined),10.3,-9.6,52.0*,55.1*,20.4,5.0,74.3*
CCN(CCCc1ccccc1)CCCc1ccccc1,-9.5,31.6,53.6*,-9.9,-10.7,4.6,4.3
Brc1ccc2ncnc(NCc3ccco3)c2c1,-6.3,-8.4,54.3*,-40.2,-17.7,40.7,57.9*
COC(=O)c1ccc2nc(NC(=O)CCS(=O)(=O)c3ccccc3)sc2c1,23.4,-33.7,58.0*,20.6,12.9,11.4,30.0
COc1cc2c(Cc3ccccc3)cncc2cc1O,-1.3,3.0,52.8*,9.9,13.0,4.5,66.0*
COc1cccc(NC(=O)N(C)C[C@H]2OCc3cnnn3CCCC(=O)N([C@H](C)CO)C[C@@H]2C)c1,·,-10.4,8.3,-7.9,7.8,-0.2,·
COc1ccccc1-c1cc(C(F)(F)F)n2ncc(C(=O)N3CCc4ccccc4C3)c2n1,4.0,-6.8,-1.1,36.4,18.5,13.4,·
O=C(CSc1nc(C2CC2)nc2ccccc12)Nc1ccccc1Cl,28.9,-35.6,59.6*,8.7,2.0,-0.4,7.8
COc1cc(C(=O)NCc2nnc(SCC(=O)NCc3ccco3)o2)cc(OC)c1OC,2.5,4.6,6.1,7.0,13.6,3.2,·
O=c1[nH]c(Nc2ccc3c(c2)OCCO3)nnc1Cc1ccccc1,-3.0,-3.8,18.5,12.4,2.7,2.8,·
O/N=C(/c1ccccc1)c1cc2cc(Br)cc(Br)c2o1,-10.0,4.5,20.6,-75.4,-138.6,-15.9,·
COc1c(Cl)cc(Cl)cc1C(=O)Nc1ccc(C(=O)O)cc1,5.2,5.0,-0.7,4.8,9.9,-10.5,·
CCC1CCc2c(sc(NC(=O)c3cnccn3)c2C(N)=O)C1 (centres undefined),-25.7,-38.2,65.2*,-87.3,-10.6,-44.4,10.9
COc1ccc(C2CC(=O)C=C(NNS(=O)(=O)c3ccc(C)cc3)C2)cc1 (centres undefined),-4.8,3.3,2.3,-8.1,2.1,-7.7,·
COc1ccc2ccc(OCC(=O)Nc3cc(C)on3)cc2c1,0.4,-8.2,29.1,-4.2,4.7,-7.0,·
O=C(Nc1nc(-c2cc3ccccc3o2)cs1)c1ccc(S(=O)(=O)N2CCCC2)cc1,42.6,-15.7,11.5,-9.5,-37.0,77.4,·
COc1ccccc1Cc1c(-c2ccco2)nc2c(C)cc(Br)cn12,·,-46.1,66.1*,97.7*,92.9*,93.6*,-253.8
Cc1ccc(C(C(=O)NCc2ccccc2)N(Cc2cccs2)C(=O)c2ccc3c(c2)OCCO3)cc1 (centres undefined),8.1,-16.0,90.7*,63.1*,11.8,44.8,104.7*
SMILES,MITF TRPM1 inh,KKLEB tox,CF NFkB inh,Peg3 prom inh,HIF-2a block,Shn3 3UTR inh,CF NFkB inh conf
CC1(C)CC(=O)c2sc(NC(=O)CCS(=O)(=O)c3ccccc3)nc2C1,·,-12.0,68.3*,17.1,-42.4,20.0,32.6
CCSC1(SCC)N=C(N)C2(C#N)C(c3ccc(OC)c(OC)c3OC)C12C#N (centres undefined),35.9,-16.7,79.1*,30.5,34.8,-19.6,35.4
C[C@H](NC(=O)c1[nH]cnc1C(=O)Nc1ccccc1F)c1ccccc1,·,-2.6,0.2,8.4,-0.3,5.4,·
CC(C)c1nc2n[nH]c(N)c2c2c1CCCC2,-0.9,-7.9,50.1*,-7.2,16.3,-4.0,31.5
Cc1ccc(-c2cccc(C(=O)NCc3ccccc3)n2)c2ccccc12,3.1,-13.3,52.7*,16.4,2.4,3.4,30.7
COc1ccc(C(=O)N[C@H](C(=O)Nc2nc3ccccc3[nH]2)C(C)C)cc1,0.9,-19.1,54.8*,-183.4,-185.9,-23.6,77.7*
CC(=O)c1ccc(Nc2ncnc3ccc(Br)cc23)cc1,·,-27.1,60.3*,-9.4,17.1,-0.2,46.1*
CC(=O)Oc1ccc(N(C(C)=O)S(=O)(=O)c2ccccc2)c2ccccc12,·,0.3,68.9*,6.2,12.5,19.0,10.4
CCc1cc2cc3c(cc2nc1SCC(=O)Nc1cc(C)on1)OCO3,47.3,-41.8,54.8*,34.5,0.0,·,43.0*
COc1ccc2nc3cc(Cl)ccc3c(C#N)c2c1,-12.7,10.5,-26.6,-15.1,-40.5,3.4,·
CCOC(=O)N1C(=O)[C@](CC)(c2ccccc2)N1C(=O)OCC,57.9,1.1,56.2*,41.5,29.6,62.2,21.0
NC(=O)c1sc2nccc(Nc3ccccc3)c2c1N,-19.3,4.4,73.0*,-40.6,-15.3,-7.6,72.9*
O=C(Nc1cccc2[nH]ncc12)c1ccc(F)cc1,-88.6,0.1,79.0*,-106.3,-96.3,-20.8,93.0*
O=C(CCNS(=O)(=O)c1ccc(Br)cc1)N1CCN(c2ccccc2O)CC1,-1.3,7.6,9.3,0.4,2.3,3.0,·
Cc1cccc(NC(=O)c2cc(-c3ccc(C)s3)nc3ccccc23)n1,3.6,-7.3,74.1*,46.0,-62.1,6.8,76.0*

# Assay outcomes as filed in PubChem BioAssay.
